Where “and” joins values, the source holds several entries; their conditions need not be identical. Equal entries are not always repeated. About 83,000 compounds went through this panel and 20% of them were active in at least one assay; those are over-represented in the sample as a whole.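 Testing used 96-well plates and a 48-hour single-concentration exposure. Example: -40 means 40% of the starting cells died.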 Calls of active or inactive are those of the source. The calls were made as follows: active = growth percent below 10; inactive = the rest.
Experiments:
Assay in all cases: NCI-60 one-dose screen, 48 h (100 = growth as untreated, 0 = no growth, -100 = all killed)
Settings in all cases: 10 µM unless noted
HCT-15 colon = tested on: HCT-15 colon
HT29 colon = tested on: HT29 colon
SNB-75 CNS = tested on: SNB-75 CNS
SNB-19 CNS = tested on: SNB-19 CNS
U251 CNS = tested on: U251 CNS
PC-3 prostate = tested on: PC-3 prostate
SK-MEL-5 melanoma = tested on: SK-MEL-5 melanoma
UACC-62 melanoma = tested on: UACC-62 melanoma
LOX IMVI melanoma = tested on: LOX IMVI melanoma
SK-MEL-28 melanoma = tested on: SK-MEL-28 melanoma
SK-MEL-2 melanoma = tested on: SK-MEL-2 melanoma
EKVX NSCLC = tested on: EKVX NSCLC
SN12C renal = tested on: SN12C renal
UO-31 renal = tested on: UO-31 renal
TK-10 renal = tested on: TK-10 renal
ACHN renal = tested on: ACHN renal
CAKI-1 renal = tested on: CAKI-1 renal
A498 renal = tested on: A498 renal
CCRF-CEM leukemia = tested on: CCRF-CEM leukemia
MOLT-4 leukemia = tested on: MOLT-4 leukemia

O=C(Nc1ccc([N+](=O)[O-])cc1Cl)c1cc(Cl)ccc1O
growth (HCT-15 colon): -3.38% (active) and 0.947% (active) | growth (HT29 colon): -15.8% (active) and 3.08% (active) | growth (SNB-75 CNS): -35.7% (active) and -48.7% (active) | growth (SNB-19 CNS): 13.2% (inactive) and 21% (inactive) | growth (U251 CNS): 1.12% (active) and 16.7% (inactive) | growth (PC-3 prostate): 2.75% (active) and 6.39% (active) | growth (SK-MEL-5 melanoma): -89% (active) | growth (UACC-62 melanoma): -65.7% (active) and -45.3% (active) | growth (LOX IMVI melanoma): -17.5% (active) and -58.5% (active) | growth (SK-MEL-28 melanoma): 5.94% (active) and -10% (active) | growth (SK-MEL-2 melanoma): -53.2% (active) and -51.7% (active) | growth (EKVX NSCLC): -3.89% (active) and 6.47% (active) | growth (SN12C renal): -6.44% (active) and 3.08% (active) | growth (UO-31 renal): -43.8% (active) and -31.8% (active) | growth (TK-10 renal): -5.15% (active) and 7.49% (active) | growth (ACHN renal): -3.01% (active) and 8.03% (active) | growth (CAKI-1 renal): -0.639% (active) and -4.62% (active) | growth (A498 renal): -22% (active) | growth (CCRF-CEM leukemia): -20% (active) and 9.33% (active) | growth (MOLT-4 leukemia): -44.2% (active) and -6.34% (active)

CN(Cc1ccccc1)Cc1ccccc1
growth (HCT-15 colon): 103% (inactive) | growth (HT29 colon): 102% (inactive) | growth (SNB-75 CNS): 87.4% (inactive) | growth (SNB-19 CNS): 106% (inactive) | growth (U251 CNS): 99% (inactive) | growth (PC-3 prostate): 103% (inactive) | growth (SK-MEL-5 melanoma): 104% (inactive) | growth (UACC-62 melanoma): 101% (inactive) | growth (LOX IMVI melanoma): 95.1% (inactive) | growth (SK-MEL-28 melanoma): 110% (inactive) | growth (SK-MEL-2 melanoma): 104% (inactive) | growth (EKVX NSCLC): 102% (inactive) | growth (SN12C renal): 101% (inactive) | growth (UO-31 renal): 93% (inactive) | growth (TK-10 renal): 88.2% (inactive) | growth (ACHN renal): 108% (inactive) | growth (CAKI-1 renal): 93.9% (inactive) | growth (A498 renal): 114% (inactive) | growth (CCRF-CEM leukemia): 115% (inactive) | growth (MOLT-4 leukemia): 122% (inactive)

Cc1cc(O)c(C(C)C)cc1S(=O)(=O)O (tested in a mixture with another compound)
growth (HCT-15 colon): 96.7% (inactive) and 7.09% (active) and 99.5% (inactive) | growth (HT29 colon): 100% (inactive) and -3.9% (active) and 109% (inactive) | growth (SNB-75 CNS): 84.1% (inactive) and 10.4% (inactive) and 80.2% (inactive) | growth (SNB-19 CNS): 103% (inactive) and 35.4% (inactive) and 100% (inactive) | growth (U251 CNS): 90.3% (inactive) and 9.28% (active) and 102% (inactive) | growth (PC-3 prostate): 96.1% (inactive) and 19.8% (inactive) and 81.7% (inactive) | growth (SK-MEL-5 melanoma): 96.6% (inactive) and -34% (active) and 99.9% (inactive) | growth (UACC-62 melanoma): 87.4% (inactive) and 32.5% (inactive) and 91.3% (inactive) | growth (LOX IMVI melanoma): 92.1% (inactive) and 0.911% (active) and 107% (inactive) | growth (SK-MEL-28 melanoma): 110% (inactive) and 40.6% (inactive) and 107% (inactive) | growth (SK-MEL-2 melanoma): 99.6% (inactive) and 54% (inactive) and 112% (inactive) | growth (EKVX NSCLC): 93.2% (inactive) and 29.5% (inactive) | growth (SN12C renal): 92.4% (inactive) and 22.6% (inactive) and 102% (inactive) | growth (UO-31 renal): 90.7% (inactive) and -18.5% (active) and 77.4% (inactive) | growth (TK-10 renal): 87.8% (inactive) and 33.8% (inactive) and 132% (inactive) | growth (ACHN renal): 91.8% (inactive) and 10.8% (inactive) and 92.4% (inactive) | growth (CAKI-1 renal): 67.7% (inactive) and 12.1% (inactive) and 74.4% (inactive) | growth (A498 renal): 103% (inactive) and -18.3% (active) and 112% (inactive) | growth (CCRF-CEM leukemia): 94.5% (inactive) and 16.4% (inactive) | growth (MOLT-4 leukemia): 118% (inactive) and 9.88% (active) and 107% (inactive)

— PubChem BioAssay (NCI)
